Bioassay records: PubChem, National Center for Advancing Translational Sciences (NCATS)
TDP1 block – blocks human tyrosyl-DNA phosphodiesterase 1; Q9NUW8; recombinant TDP1, AlphaScreen DNA substrate cleavage; Potency, µM (doses to about 130 µM), most hits filed as inhibitors; 0.28% of 350,000 active; active = well fitted curve in the direction sought with a large enough effect; inconclusive = small, poorly fitted or top-dose-only effect, or another doubt; inactive = no such curve, though single readings can be large; an effect the other way counts as inactive or inconclusive; also: nearly all actives have a fitted effect of over 40% in size
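Recombinant human Tdp1 (E. coli-expressed, 1 nM final) preincubated with compounds 15 min at room temperature, then 5'-biotin/3'-phosphotyrosine-FITC DNA substrate (15 nM final) added for 5 min. AlphaScreen beads (10 ug/ml final) added 10 min; cleavage lowers signal.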
ClpP mod – qHTS Assay for Activators of ClpP. Potency, µM (series often up to 57.5 µM). purified B. subtilis ClpP, FRET peptide cleavage, 20 min. 1.9% of 340,000 active. AID 651965, 2013; active = well fitted falling curve with a large enough effect; inconclusive = small, poorly fitted or top-dose-only effect; inactive = no such curve, though single readings can be large or run the other way; also: the source files actives as falling curves though it sought activators and does not explain the sign; nearly all actives have a fitted effect of over 65% in size
Target sequence (P80244 whole entry, looked up): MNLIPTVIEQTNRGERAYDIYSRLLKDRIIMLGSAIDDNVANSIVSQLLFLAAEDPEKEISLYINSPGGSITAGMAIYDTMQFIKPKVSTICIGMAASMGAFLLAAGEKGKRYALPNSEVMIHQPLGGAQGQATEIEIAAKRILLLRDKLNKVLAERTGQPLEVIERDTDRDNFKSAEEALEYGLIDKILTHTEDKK
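FRET quenching reversal measured ClpP activation: 10 microg/mL B. subtilis ClpP at pH 8 with the FRET-FV decapeptide, read at 430 nm after 320 nm excitation. The 20-min minus 0-min signal was scaled between DMSO/no-enzyme wells and ADEP (5.8 microM final).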
Rango complex inh – Rango-importin beta binding inhibition; Q14974; Rango CFP/YFP FRET sensor + importin beta, 45 min; Potency, µM (series often up to 92.2 µM); 0.031% of 340,000 active; AID 540263; also: nearly all actives have a fitted effect of over 15% in size
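FRET biosensor Rango (snurportin 1 IBB between N-terminal EYFP and C-terminal Cerulean), 50 nM in PBS/1 mM DTT/0.02% Tween-20/0.1% BSA, preincubated 5 min RT with compound; 0.125 microM importin beta added, 45 min RT, CFP/YFP FRET ratio read.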
Rango dissoc inh – inhibitors of RanGTP-induced Rango-importin beta complex dissociation; Biochemical FRET Rango-importin beta, RanGTP-induced dissociation; O95149+P62826; Potency, µM (series often up to 46.1 µM); AID 540253; 0.071% of 340,000 active; also: nearly all actives have a fitted effect of over 45% in size
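Rango (0.1 uM)–importin beta (0.25 uM) complex; RanGTP-RCC1 trigger; 45 min RT; CFP/YFP FRET read.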
12-LOX inh – blocks human arachidonate 12S-lipoxygenase | purified 12hLO, xylenol orange hydroperoxide absorbance | AID 1671190 | P18054 | 1.1% of 580,000 active | Potency, µM (highest dose often 108 µM), usual class: inhibitors; active = well fitted curve in the direction sought with a large enough effect; inconclusive = small, poorly fitted or top-dose-only effect, or another doubt; inactive = no such curve, though single readings can be large; an effect the other way counts as inactive or inconclusive
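Hydroperoxide product was detected by ferrous iron/xylenol orange as the 573 to 405 nm absorbance ratio. Arachidonic acid at 40 uM (final) was turned over for 30 min at room temperature by 150 nM human 12hLO, pH 7.0 Hepes buffer, after 15 min compound preincubation.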
PTAP TSG101 blk – blocks PTAP/TSG101 interaction to inhibit HIV-1 budding. Potency, µM (titrated, usually from 115 µM), actives largely listed as inhibitors. Q99816. Fluorescence polarization, FITC-PTAP peptide / Tsg101 binding. 340,000 tested, under 10 active; active = well fitted inhibition curve with a large enough effect in the main read-out, with a control signal flat, not every such curve was filed as active; inconclusive = small, poorly fitted or top-dose-only effect, or effect the other way, or a change in a side signal; inactive = no such curve, though single readings can be large or run the other way
Target sequence (Q99816 whole entry, looked up): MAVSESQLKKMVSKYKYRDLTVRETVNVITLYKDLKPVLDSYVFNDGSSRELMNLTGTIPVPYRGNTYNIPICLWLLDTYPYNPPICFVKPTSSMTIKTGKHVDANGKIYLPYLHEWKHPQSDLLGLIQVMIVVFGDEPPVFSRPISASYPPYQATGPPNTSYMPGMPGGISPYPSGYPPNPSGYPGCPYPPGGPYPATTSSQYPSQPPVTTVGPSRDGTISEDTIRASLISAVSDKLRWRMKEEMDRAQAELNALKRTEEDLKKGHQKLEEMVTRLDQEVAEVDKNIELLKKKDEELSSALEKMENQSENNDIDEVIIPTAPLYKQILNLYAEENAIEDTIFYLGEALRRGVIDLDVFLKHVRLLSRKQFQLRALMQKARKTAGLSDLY
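Steps: Tsg101 binding domain dispensed (10 uM final), compounds pinned in DMSO, FITC-labeled PTAP-motif peptide added (50 nM final); after 20 min binding at room temperature, polarization measured.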
A number is an active result; 0 = inactive; ? = inconclusive; - = not tested or not shown; ! = not confirmed by another sample; [ ] = dose if it differs, or a comment. The list is not random: actives were taken first. Their share in the collection is about 2.4%. Unless noted, calls follow the shape of the full dose curve.

SMILES	TDP1 block	ClpP mod	Rango complex inh	Rango dissoc inh	12-LOX inh	PTAP TSG101 blk
Cc1ccc(C)c(S(=O)(=O)Nc2ccccc2C(=O)Nc2ccc(S(=O)(=O)Nc3ncccn3)cc2)c1	0	25.1µM	0	0	0	0
COc1ccc(OCC(=O)Nn2c(-c3ccc(OC)cc3)nc3ccccc3c2=O)cc1	0	0	0	0	0	0
COc1cccc(/C=C(/C#N)c2ccc(Br)cc2)c1	-	-	-	-	0	-
O=C(/C=C/c1ccco1)NCC1OCCc2ccccc21 (configuration not stated)	-	-	?	0	44.7µM	0
CC(C)(C)c1ccc(C(=O)N/C(=C\c2ccco2)C(=O)Nc2ccccc2C(=O)O)cc1	0	-	?	0	32µM	0
N#C/C(=C\c1cn(CCOc2ccccc2F)c2ccccc12)C(=O)NCc1cccs1	0	0	?	5.8µM	0	0
c1ccc(Nc2nc(NCc3ccco3)nc3nccnc23)cc1	50µM	0	-	-	-	-
COC(=O)C1=C(CCc2ccccc2)NC(=O)NC1c1ccc(Cl)cc1 (configuration not stated)	-	0	0	0	35µM	0
COc1cccc(CNC(=O)c2cnc(N3CCCCC3)c3ccccc23)c1	0	0	-	-	0	-
Cc1ccc(/C=C/C(=O)c2ccccc(=O)c2O)cc1C	0	0	?	8.2µM	45µM	0
CCN(CC)CCOc1ccc2c(c1)C(=O)c1cc(OCCN(CC)CC)ccc1-2	0	-	-	-	22.4µM!	-
CCOc1cc(C(=O)Nc2ccc(-c3cn4cccnc4n3)cc2)cc(OCC)c1OCC	0	16µM	-	-	0	-
Cc1ccc(-c2noc3ncnc(NC4CCCCC4)c23)cc1	-	-	-	-	0	-
Cc1ccccc1/C=N/n1c(COc2ccccc2)n[nH]c1=S	-	-	0	0	0	0
O=C(C=C(Sc1ccccc1)Sc1ccccc1)C(F)(F)F	-	-	-	-	35µM	-
Oc1cc(-n2cccn2)c(O)cc1-n1cccn1	0	28µM	?	0	?	0
COC1C(=O)N(CC2CC2)C12CCN(S(=O)(=O)Cc1ccccc1)CC2 (configuration not stated)	-	-	-	-	0	-
O=C(O)c1ccc(-c2nc(-c3ccccc3)c(-c3cccs3)[nH]2)cc1	0	-	0	0	0	0
Cc1ccnc(NC(=O)c2ccc(NS(=O)(=O)/C=C/c3ccccc3)cc2)c1	0[0.505 µM]	28µM	0	0	0	0
S=C(NCCCCCCNC(=S)Nc1cccc(Cl)c1)Nc1cccc(Cl)c1	-	-	-	-	16µM	-
CCOC(=O)CS(=O)(=O)c1nc(-c2ccc(F)cc2)cc(C(F)(F)F)n1	0	22µM	0	0	0	0
Cc1ccc(C(=O)N2CCC3(CC2)[C@H](O)C[C@@H]3O)cc1N1CCNC1=O	-	-	-	-	0	-
Cc1cc(C)c2nc(C)cc(N/N=C/c3ccc(O)cc3)c2c1	-	-	?	15µM	?	0
Cc1ccc(-n2nc3ccc(NC(=O)/C=C/c4ccco4)cc3n2)cc1	-	28µM	?	0	?	0
COc1ccc(Nc2ccc([N+](=O)[O-])cn2)cc1	-	0	0	0	28µM	0
SMILES	TDP1 block	ClpP mod	Rango complex inh	Rango dissoc inh	12-LOX inh	PTAP TSG101 blk
CCC1Cc2c(nc(N)c3c(N)nc(N4CCCCC4)c(C#N)c23)O1 (configuration not stated)	0	-	?	0	0	0
CC(=O)NCCc1ccc(O)c(O)c1	0	-	-	-	-	-
O=C(NCc1ccc(Cl)cc1)c1cnc(N2CCCCC2)c2ccccc12	0	28µM	-	-	0	-
COc1ccc(-c2nnc([C@H]3CCN(C(=O)c4ccccc4)C3)o2)cc1	-	-	-	-	0	-
Cn1c(O)c(N=NC(=O)Cc2c[nH]c3ccccc23)c2ccccc21	-	3.16µM	0	0	0	0
CC1(C(=O)Nc2ccc3c(c2)OCO3)CCN1Cc1cccc2c1OCO2 (configuration not stated)	-	0	-	-	0	-
COc1cc(C=NCc2ccccc2)ccc1O	-	0	-	-	?	-
COc1cc(OC)c(C2CC(=O)N3CN(c4ccccc4)CSC3=C2C#N)cc1OC (configuration not stated)	0	0	?	?	2.8µM	0
O=P(Cc1ccccc1)(Cc1ccccc1)c1ccccc1	-	32µM	0	0	0	0
O=C(C1=C(c2ccccc2)S(=O)(=O)CCO1)N(Cc1cccs1)c1ccccn1	-	-	-	-	0	-
CCc1nc(N)c(C#N)c(-c2cccs2)c1C	-	-	-	-	0	-
Cc1cc(C(=O)OCC(=O)N2CCCC2)c2ccccc2n1	0	0	0	0	0	0
O=C(NC(=S)Nc1ccccc1O)c1ccc(-c2ccc(Cl)cc2)o1	0	0	0	0	?	0
CCc1cc(=O)oc2c(C)c(O[C@@H]3O[C@H](CO)[C@@H](O)[C@H](O)[C@H]3O)ccc12	-	28µM	0	0	0	0
Cc1ccc(N2C(=O)c3ccccc3NC2C(C)Cc2ccc3c(c2)OCO3)cc1 (configuration not stated)	0	32µM	0	0	?	0
C=CCNC(=O)c1cc(-c2ccccc2Cl)nc2ccccc12	-	-	-	-	0	-
O=c1c2c(nc(NCCO)n1CC1CCCCC1)-c1ccccc1CC21CCCC1	0	28.2µM	0	0	?	0
CN1C(=O)C2(C(C#N)=C(N)N(c3cc(Cl)cc(Cl)c3)C3=C2C(=O)CCC3)c2ccccc21 (configuration not stated)	0	0	0	0	0	0
CC12CC3(O)OC(O1)C1(COC(=O)c4ccccc4)[C@@H]3CC21O[C@@H]1O[C@H](CO)[C@@H](O)[C@H](O)[C@H]1O	0	-	-	-	-	-
CCN1CCN(c2cc(C)c3cc(NC(=O)c4cncc(Br)c4)ccc3n2)CC1	0	20µM	?	0	0	0
CCOc1cc(C2C3=C(CCCC3=O)OC3=C2C(=O)CCC3)ccc1OCC(=O)O	-	-	-	-	0	-
O=Cc1cccn1-c1cc(Cl)ccc1Cl	-	-	-	-	0	-
CC(C)(C)C(=O)NC(=S)Nc1ccc(S(=O)(=O)Nc2nccs2)cc1	0	-	0	0	45µM	0
